Data: PubChem BioAssay
Calls of active or inactive are those of the source.

What was measured:
[1] = molecular target: Albumin (Bos taurus) (UniProt P02769); test: bovine serum albumin binders on microarray, profiling panel, artefact control for SMM control protein annotation, biochemical, small-molecule microarray, Alexa647 label, 635/667 nm fluorescence (AID 1118); details: BSA-A647 binding, fluorescence 635 nm, higher = more signal;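 also: score merges 667 nm emission intensity and signal-to-noise per printed compound spot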
Albumin (Bos taurus), sequence (P02769 whole entry, looked up): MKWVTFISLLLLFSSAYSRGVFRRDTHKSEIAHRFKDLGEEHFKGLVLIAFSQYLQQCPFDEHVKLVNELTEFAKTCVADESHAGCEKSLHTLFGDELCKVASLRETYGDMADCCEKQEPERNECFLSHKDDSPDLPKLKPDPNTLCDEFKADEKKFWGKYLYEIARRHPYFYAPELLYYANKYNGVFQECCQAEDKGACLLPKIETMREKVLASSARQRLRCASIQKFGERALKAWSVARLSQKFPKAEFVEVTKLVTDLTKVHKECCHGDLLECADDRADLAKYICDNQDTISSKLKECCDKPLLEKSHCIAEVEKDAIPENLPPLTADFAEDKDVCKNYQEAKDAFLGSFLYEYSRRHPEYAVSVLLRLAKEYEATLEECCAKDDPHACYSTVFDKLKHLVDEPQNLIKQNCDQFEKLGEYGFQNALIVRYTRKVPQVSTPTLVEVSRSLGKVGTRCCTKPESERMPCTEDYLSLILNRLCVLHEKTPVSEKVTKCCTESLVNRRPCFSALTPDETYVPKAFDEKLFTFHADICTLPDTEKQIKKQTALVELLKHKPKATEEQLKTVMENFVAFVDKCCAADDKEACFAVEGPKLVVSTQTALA

[2] = small-molecule microarray binders of probe aXIP, primary screen, biochemical, NeuroSMM set, 635/667 nm fluorescence (AID 1119); details: higher = more signal, called active from +8 up or from −8 down;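 also: probe is the protein aXip251-270 applied at 1 µg/mL to compound-printed slides; binding of probe to printed compounds measured as 667 nm fluorescence plus signal to noise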
[3] = small-molecule binders of probe aNOTCH3, primary screen, biochemical, small-molecule microarray, 635/667 nm fluorescence (AID 1120); details: higher = more signal;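 also: probe is a biotin-tagged antibody raised against NOTCH3 rather than NOTCH3 protein; score merges spot fluorescence near 667 nm with spot signal to noise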
[4] = small-molecule binders of probe aNOTCH2, primary screen, biochemical, small-molecule microarray, 635/667 nm fluorescence (AID 1121); details: higher = more signal;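 also: score merges feature fluorescence read at 667 nm with its signal to noise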
[5] = molecular target: Carbonic anhydrase 2 (Homo sapiens) (UniProt P00918); test: CAII small-molecule binders, profiling panel, biochemical, small-molecule microarray, Alexa647-labelled CAII (AID 1122); details: CAII-A647 binding fluorescence, higher = more signal
[6] = COS7 lysate on small-molecule microarray, probe aHis, 635 nm (AID 1123); details: COS7 cell lysate, fluorescence, higher = more signal;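 also: z-score combines 667nm fluorescence intensity with signal-to-noise per printed compound spot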
[7] = compound binding in COS7 lysate, probe aLAP1, primary screen, cell lysate, small-molecule microarray (AID 1124); details: probe aLAP1, fluorescence, higher = more signal;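 also: lysate comes from COS7 cells expressing LAP1 and is applied at 0.3 µg/mL; score merges spot fluorescence near 667 nm with signal-to-noise over triplicate slides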
[8] = system: Sam68 (KHDRBS1); test: Sam68 small-molecule binders, primary screen, biochemical, small-molecule microarray, 635 nm fluorescence (AID 1125); details: small-molecule microarray binding, higher = more signal;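 also: score merges 667 nm channel intensity with signal to noise over triplicate slides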
[9] = system: Chordin-like protein 2 (CHRDL2); test: CHRDL2 small-molecule binders, primary screen, biochemical, small-molecule microarray, 635 nm fluorescence (AID 1126); details: small-molecule microarray binding, fluorescence 635 nm; higher = more signal;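 also: printed compound slides probed with Chrdl2 protein at 4 µg/mL for 1 h at 4 C; score merges 667 nm emission intensity with signal to noise over three replicate slides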
[10] = molecular target: Concanavalin-A (Canavalia ensiformis) (UniProt P02866); test: ConA small-molecule binders, primary screen, artefact control for SMM control protein annotation, biochemical, small-molecule microarray, Alexa647 label, 635 nm (AID 1127); details: ConA-A647 binding fluorescence, higher = more signal;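 also: z combines 667 nm emission intensity with signal-to-noise across three replicate slides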
Concanavalin-A (Canavalia ensiformis), sequence (P02866 whole entry, looked up): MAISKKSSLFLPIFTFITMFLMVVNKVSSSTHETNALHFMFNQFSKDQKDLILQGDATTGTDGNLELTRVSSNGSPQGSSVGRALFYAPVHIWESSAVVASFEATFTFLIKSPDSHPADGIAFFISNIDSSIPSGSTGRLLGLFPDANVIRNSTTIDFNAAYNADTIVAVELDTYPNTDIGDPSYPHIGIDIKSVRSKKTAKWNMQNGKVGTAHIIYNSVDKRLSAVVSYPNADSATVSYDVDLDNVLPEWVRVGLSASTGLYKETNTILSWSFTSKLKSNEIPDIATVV

Structure (SMILES)	composite z-score [1]	composite Z-score [2]	composite z-score [3]	composite z-score [4]	composite z-score [5]	composite z-score [6]	composite z-score [7]	composite z-score [8]	composite z-score [9]	composite z-score [10]
CCOC(=O)C1=C[C@@H](C(C)(C)C)N(S(=O)(=O)c2ccc(C)cc2)[C@H]1c1ccccc1Cl	0.981	0.102 (inactive)	0.0203	0.0423	0.223	1.72	0.472	1.32	-0.584	1.12
COCC(=C=CC[C@@H](O)c1cccc(OCCO)c1)C[C@@H](O)COCc1ccccc1	0.809	-1.85 (inactive)	0.381	0.121	0.552	3.68	0.684	0.92	-0.69	0.132
C#CCN=C(N)N	-0.0077	0.322 (inactive)	0.0276	-0.0403	0.41	0.121	0.118	0.754	0.437	0.604
CCCC[C@H]1OB(O)C[C@H]2C1=C(C)C[C@H]1C(=O)C=CC(=O)[C@H]12	-0.324	-0.0764 (inactive)	0.0159	-0.106	0.011	0.423	0.121	1.04	0.821	0.544
CCOC(=O)C1=CC[C@@H](c2ccc(F)cc2)N(S(=O)(=O)c2ccc(C)cc2)[C@H]1c1ccc([N+](=O)[O-])cc1	0.854	0.348 (inactive)	0.137	-0.14	0.223	2	-0.0775	1.2	-0.493	1.09
CCOC(=O)C1=CCC(c2cc3ccccc3[nH]2)N(S(=O)(=O)c2ccccc2[N+](=O)[O-])C1 (stereo not given)	0.476	4.63 (inactive)	0.051	-0.188	0.674	2.37	0.375	0.644	0.0846	0.558
O=C(NCCO)C1=C[C@H](Oc2ccccc2I)[C@@H](O)[C@H](NCc2ccc(F)cc2)C1	-1.89	-0.48 (inactive)	-0.161	-0.14	-0.934	-0.809	1	-0.285	-0.0242	-1.83
Cc1ccc(S[C@]2(C(=O)NCCCN(C)C)CC(=O)N(Cc3ccccc3Cl)[C@@H]2c2ccc(CO)cc2I)cc1	-0.153	0.153 (inactive)	-0.136	-0.142	0.815	0.429	0.0345	-0.406	-0.697	-0.708
CCOC(=O)C[C@H]1[C@H](OC(=O)c2ccc(C(=O)c3ccccc3)cc2)[C@@H](NC(=O)c2ccc3ccccc3c2)c2cc(OCCCO)ccc2N1C(=O)c1ccc2ccccc2n1	0.544	0.159 (inactive)	0.134	0.0683	0.342	0.853	0.653	1.09	0.345	0.707
O=C1c2ccccc2[C@](Cc2ccccc2I)(C(=O)O)[C@H](c2ccc(CO)cc2)N1Cc1ccccc1	0.48	0.929 (inactive)	-0.123	-0.112	0.729	1.25	1.05	1.25	-0.813	1.02
COC(=O)[C@@]1(CCS(=O)(=O)c2ccccc2)N=C(c2ccc(OCCCO)cc2)O[C@H]1c1ccccc1N=[N+]=[N-]	0.827	-0.0127 (inactive)	0.0237	0.0196	0.356	2.92	0.406	1.3	0.889	1.11
CO[C@H]1O[C@H](CO)[C@@H](OC(=O)Nc2ccc3c(c2)OCO3)[C@@H]2OC(=O)[C@@H](Cc3ccccc3)C/C=C/C[C@H](Cc3ccccc3)C(=O)O[C@@H]12	-0.052	0.883 (inactive)	0.274	0.0318	0.552	0.859	0.48	0.943	0.455	0.921
COC(=O)[C@@]1(Cc2ccccc2CN=[N+]=[N-])COC(c2ccc(OCCCO)cc2)=N1	0.426	0.978 (inactive)	-0.425	-0.0959	0.0365	2.27	-0.365	0.424	-2.4	-1.38
COc1ccc(CCNC(=O)[C@@]2(C)c3ccccc3C(=O)N(Cc3cc(C(F)(F)F)cc(C(F)(F)F)c3)[C@H]2c2ccc(CO)cc2)cc1	0.0386	0.793 (inactive)	-0.179	-0.161	0.643	2.41	0.558	1.13	0.394	0.308
COc1cccc(OC)c1C(=O)O[C@H]1[C@@H]2OC(=O)[C@H](Cc3cccc(Br)c3)C/C=C/C[C@@H](Cc3cccc(Br)c3)C(=O)O[C@H]2[C@@H](OC)O[C@@H]1CO	0.33	0.878 (inactive)	-0.122	-0.105	0.628	1.2	0.56	1.06	0.351	0.293
